According to PubChem BioAssay AID1566 (Sanford-Burnham Center for Chemical Genomics, 2009):
Among all 290,000 compounds or so, about 1,800 (0.62%) were called active. This is one part of a sample in which actives are shown more often than they occur. Values without a mark were called inactive. Rule as the data show it: active = inhibition above about 50%; inactive = the rest.

Test: inhibition of NOD2-driven NF-kB reporter – cell-based, luminescence, uHTS, HEK293 (AID 1566)
Conditions: HEK293 NOD2/NF-kB luciferase reporter, at 4 µM, hits give high values

SMILES | inhibition
O=[N+]([O-])c1ccc(Nc2ccccc2)c2nonc12 | 42%
CCc1ccc(-c2cc(C)no2)cc1S(=O)(=O)N1CCOc2ccc(C)cc21 | 16.8%
Cc1cc(OCC(=O)Nc2ccncc2)ccc1Br | 38.2%
O=C(Nc1ccc2ccccc2n1)Nc1ccccc1F | -1.1%
COc1ccc(S(=O)(=O)N2CCCCC2)cc1NC(=O)CN(C)C1CCCCC1 | 8%
CCN(CC(=O)Nc1c(F)cccc1F)C(=O)CCc1c[nH]c2ccccc12 | -24.9%
COc1ccccc1C(=O)N1CCN(c2cccc(Cl)c2)CC1 | 3.1%
Cn1c(C(=O)N2CCN(c3ccc(F)cc3)CC2)cc2ccccc21 | 1.5%
Cc1cc2cc(CNC(=S)Nc3ccc(OC(F)F)cc3)ccc2[nH]1 | 4.6%
CC(C)Nc1ncnc2ccc(Br)cc12 | 43%
O=[N+]([O-])c1ccc(-c2cnc3ccccc3n2)cc1 | -35.5%
Cc1cc(NC(=O)CSc2nnc(CNC(=O)c3c(F)cccc3F)o2)no1 | -3.4%
COCCn1c(C)cc(C(=O)COC(=O)c2ccc[nH]c2=O)c1C | 29.6%
O=C(O)c1cccc(Cn2c(Cl)c(/C=N/Nc3ccccc3)sc2=O)c1 | 14.5%
CC(=O)c1sc(-c2ccc(F)cc2F)nc1C | -0.7%
Cc1ccc(C(=O)N/N=C\c2ccc([N+](=O)[O-])o2)cn1 | 36%
Cc1onc(-c2c(Cl)cccc2Cl)c1C(=O)NC(=S)N1CCOCC1 | 11.9%
c1ccc(CCSc2nccn2-c2ccccc2)cc1 | -141%
Cc1cccc(Cn2c(O)c(N=NC(=S)Nc3ccccc3F)c3ccccc32)c1 | 18.9%
Cc1cc(C2=NNC(=NC3CC3)SC2)c(C)n1-c1ccccc1 | 90.5% (active)
COC(=O)c1sc(S(=O)(=O)N2CCC(C(=O)O)CC2)c(C(=O)OC)c1C | -0.8%
COc1cc(/C=C2\SC(=O)N(CC(=O)Nc3cccc(C)c3)C2=O)cc([N+](=O)[O-])c1O | 1.5%
COc1cc(/C=C/C(=O)OCC(=O)NC2CC2)cc(S(=O)(=O)N2CCc3ccccc32)c1OC | 15%
O=C(N/N=C/c1ccccc1O)C1CC(=O)N(c2ccc(F)cc2)C1 (stereo unspecified) | 59.3% (active)
CN(Cc1cccnc1)C(=O)c1cc(COc2ccc3c(c2)CCCC3)on1 | -14.6%
Cc1nc(N2CCN(S(=O)(=O)c3ccc(Br)cc3)CC2)c2c(C)c(C)sc2n1 | 45%
